Some test systems named below: SK-MEL-2 melanoma; EKVX NSCLC; SN12C renal; UO-31 renal; TK-10 renal; ACHN renal; CAKI-1 renal; A498 renal; CCRF-CEM leukemia; MOLT-4 leukemia; RPMI-8226 leukemia; OVCAR-8 ovarian; OVCAR-5 ovarian; OVCAR-4 ovarian; SK-OV-3 ovarian; OVCAR-3 ovarian; HS 578T breast; NCI/ADR-RES ovarian; IGROV1 ovarian.
What all share (assay): NCI-60 one-dose screen, 48 h (100 = growth as untreated, 0 = no growth, -100 = all killed)
Conditions in all cases: 10 µM unless noted

Compounds without any hit were thinned out: in the full panel of roughly 83,000, 20% have a hit.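 Single-concentration screen, 48 h exposure, 96-well plates. Endpoint: percent growth. Below 10 = active.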 Unmarked numbers belong to inactive results. Activity calls are given as the source filed them.

As to `O=C1Nc2ccc(F)cc2C12Nc1cc(Cl)ccc1S2` (stereo not given), the growth was 157% in the test with SK-MEL-2 melanoma; 89.2% in the test on EKVX NSCLC; 97.9% in the test with SN12C renal; 80.4% in the test on UO-31 renal; 188% in the test with TK-10 renal; 99.8% with ACHN renal. Further, the growth in the test with CAKI-1 renal is 55.2%; in the test on A498 renal it was 89.2%; in the test on CCRF-CEM leukemia it was 76.4%; in the test with MOLT-4 leukemia, 74.5%; in the test with RPMI-8226 leukemia, 32.9%; in the test on OVCAR-8 ovarian it was 96.9%. Also, the growth in the test on OVCAR-5 ovarian was 121%; in the test on OVCAR-4 ovarian, 77.9%; with SK-OV-3 ovarian it was 83.8%; with OVCAR-3 ovarian, 82.8%; in the test on HS 578T breast, 94.4%; in the test on NCI/ADR-RES ovarian it was 93.4%.

`Cc1ccccc1NC(=O)N/C(N)=N/c1nc(-c2cccc([N+](=O)[O-])c2)cs1`: the growth with SK-MEL-2 melanoma is 37.3%; in the test with EKVX NSCLC it was 49.3%; with SN12C renal it was 54.8%; in the test with UO-31 renal, 58.1%; in the test on TK-10 renal, 101%; with ACHN renal, 53.7%. For the same molecule, the growth is 26.4% with CAKI-1 renal; -3.64% (active) with A498 renal; 35.9% in the test on CCRF-CEM leukemia; 30.2% in the test with MOLT-4 leukemia; 34.1% with RPMI-8226 leukemia; 67.3% in the test on OVCAR-8 ovarian. Further, the growth in the test on OVCAR-5 ovarian is 76.3%; with OVCAR-4 ovarian it was 56.5%; in the test with SK-OV-3 ovarian, 57.2%; with IGROV1 ovarian it was 37.1%; in the test with OVCAR-3 ovarian it was 26.9%; in the test on HS 578T breast it was 11.2%. Moreover, the growth in the test with NCI/ADR-RES ovarian is 2.74% (active).

Turning to `COc1ccc(NC(=O)CSc2nc(C)c(C(C)=O)n2-c2ccc([N+](=O)[O-])cc2)cc1`, the growth with SK-MEL-2 melanoma is 89.3%; in the test on EKVX NSCLC it was 88.1%; with SN12C renal it was 94.7%; in the test on UO-31 renal, 83.6%; with TK-10 renal it was 96.9%; in the test on ACHN renal it was 95.6%. Further, the growth in the test with CAKI-1 renal is 99.6%; in the test on A498 renal it was 58.1%; in the test with CCRF-CEM leukemia it was 111%; with MOLT-4 leukemia, 92.2%; in the test on RPMI-8226 leukemia, 102%; in the test with OVCAR-8 ovarian, 96.4%. Further, the growth in the test with OVCAR-5 ovarian is 89.8%; in the test with OVCAR-4 ovarian, 102%; in the test on IGROV1 ovarian, 95.8%; in the test with OVCAR-3 ovarian, 119%; in the test with HS 578T breast, 94.9%; with NCI/ADR-RES ovarian, 86%.

As to `Cc1ccc(S(=O)(=O)Oc2cc(OS(=O)(=O)c3ccc(C)cc3)cc(OS(=O)(=O)c3ccc(C)cc3)c2)cc1`, the growth in the test on SK-MEL-2 melanoma is 91.5%; in the test with EKVX NSCLC, 106%; with SN12C renal, 107%; in the test on UO-31 renal, 71.8%; in the test on TK-10 renal, 156%; with ACHN renal, 114%. In addition, the growth with CAKI-1 renal was 84.2%; in the test on A498 renal, 96.9%; in the test with CCRF-CEM leukemia, 95.7%; in the test with MOLT-4 leukemia, 82.2%; in the test on RPMI-8226 leukemia it was 88.6%; in the test with OVCAR-8 ovarian, 107%. Also, the growth is 105% in the test with OVCAR-5 ovarian; 93.2% with OVCAR-4 ovarian; 101% in the test on SK-OV-3 ovarian; 96.3% with OVCAR-3 ovarian; 95.8% with HS 578T breast; 95.6% in the test on NCI/ADR-RES ovarian.

With `CC(C)C(NC(=O)C1(NC(=O)OCc2ccccc2)CCCC1)C(=O)O` (stereo not given), the growth with SK-MEL-2 melanoma was 107%; with EKVX NSCLC, 110%; with SN12C renal it was 102%; in the test with UO-31 renal, 81%; in the test on TK-10 renal, 108%; in the test with ACHN renal, 96.8%. Moreover, the growth in the test with CAKI-1 renal was 102%; in the test on A498 renal it was 102%; in the test on CCRF-CEM leukemia, 104%; in the test with MOLT-4 leukemia, 96%; in the test with RPMI-8226 leukemia, 111%; in the test on OVCAR-8 ovarian, 110%. Also, the growth with OVCAR-5 ovarian is 94.8%; in the test with OVCAR-4 ovarian, 124%; with SK-OV-3 ovarian it was 96.2%; in the test on IGROV1 ovarian it was 107%; with OVCAR-3 ovarian, 120%; with NCI/ADR-RES ovarian, 104%.

Take `N#Cc1c(N)nc2c(C#N)c(NC(=O)c3ccccc3)nn2c1-c1ccccc1`: the growth with SK-MEL-2 melanoma is 101%; with EKVX NSCLC it was 71.9%; in the test on SN12C renal, 91.7%; in the test on UO-31 renal it was 61.3%; with TK-10 renal, 135%; in the test with ACHN renal, 89.6%. For the same molecule, the growth was 91% in the test with CAKI-1 renal; 59.1% in the test with A498 renal; 57.2% with CCRF-CEM leukemia; 74.9% in the test with MOLT-4 leukemia; 44.1% in the test on RPMI-8226 leukemia; 77% in the test with OVCAR-8 ovarian. In addition, the growth in the test on OVCAR-5 ovarian is 105%; in the test with OVCAR-4 ovarian, 88.8%; in the test with SK-OV-3 ovarian, 96.8%; with IGROV1 ovarian, 59.1%; in the test with HS 578T breast, 94.7%; in the test on NCI/ADR-RES ovarian, 85.5%.

For the molecule `COc1ccc(S(=O)(=O)NCCNc2nccc(-c3c(-c4cccc(F)c4)nc4sccn34)n2)cc1`, the growth was 58.1% with SK-MEL-2 melanoma; 39.7% in the test with EKVX NSCLC; 30.7% in the test on SN12C renal; 20.3% in the test with UO-31 renal; 55.8% in the test on TK-10 renal; 15.8% with ACHN renal. The growth in the test on CAKI-1 renal is 28.2%; in the test with A498 renal it was 43.1%; in the test with CCRF-CEM leukemia it was 32.3%; in the test on MOLT-4 leukemia, 33.9%; in the test on OVCAR-8 ovarian, 36.6%; in the test on OVCAR-5 ovarian, 62.9%. Further, the growth in the test with OVCAR-4 ovarian was 38.9%; in the test with SK-OV-3 ovarian, 54.3%; in the test with IGROV1 ovarian, 14.8%; with OVCAR-3 ovarian, 49.1%; with HS 578T breast, 31.4%; with NCI/ADR-RES ovarian, 30.3%.

For the molecule `Clc1cccc(Cl)c1C(Nc1nc2ccccc2s1)Nc1nc2ccccc2s1`, the growth in the test on SK-MEL-2 melanoma is 76%; in the test on EKVX NSCLC, 97.1%; in the test on SN12C renal, 108%; in the test with UO-31 renal, 75%; in the test with TK-10 renal, 114%; with ACHN renal it was 89.3%. Moreover, the growth is 108% in the test on CAKI-1 renal; 112% in the test on A498 renal; 81.7% in the test with CCRF-CEM leukemia; 89.5% in the test with MOLT-4 leukemia; 5.02% (active) with RPMI-8226 leukemia; 90.3% with OVCAR-5 ovarian. Besides, the growth in the test with OVCAR-4 ovarian was 84.6%; in the test on SK-OV-3 ovarian, 94.2%; in the test on IGROV1 ovarian it was -15.1% (active); in the test on OVCAR-3 ovarian, 114%; in the test on HS 578T breast it was 106%; in the test with NCI/ADR-RES ovarian, 108%.
